# From PubChem BioAssay
# Shiga inhibitor = blocks Shiga toxin action in Vero cells; Vero cells, Shiga toxin protein synthesis inhibition reporter; 9.2% of 290,000 active; AID 2315; inhibition, % at 38.7 µM; in the data active = inhibition mostly above about 28%, no sharp cut-off; inactive = mostly below about 43%; also: 0% is about no effect
# LmPK inh = blocks Leishmania mexicana pyruvate kinase activity; Potency, µM (series often up to 57.5 µM), for the others: at the top dose activity change, negative = inhibition, usual class: inhibitors; Q27686; 0.37% of 290,000 active; purified LmPK, Kinase-Glo ATP luminescence, 1 h; also: potency is read from the fitted curve at half-maximal effect; % is scaled to controls: 0 for no effect and ±100 for the full control effect
#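 0.1 nM LmPK, 0.5 mM PEP, 0.1 mM ADP; 50 mM imidazole pH 7.2, 7 mM MgCl2, 50 mM KCl; 1 h RT. Kinase-Glo luminescence readout, normalized to no-enzyme (full inhibition) and uninhibited wells.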
# Cycloheximide cs = counter-screen hit for Shiga toxin inhibitors, cycloheximide; cell reporter, cycloheximide protein synthesis inhibition counterscreen; max response, %; 12% of 300,000 active; in the data active = max response mostly above about 13%, no sharp cut-off; inactive = mostly below about 14%; also: read at 38.3 µM for the half of the compounds with a filed dose; 0% is about no effect
# Tb PYK inh = inhibitors of Trypanosoma brucei pyruvate kinase; AID 624173; Potency, µM (series often up to 76.8 µM), without a hit: at the highest dose activity, negative = inhibition, actives largely listed as inhibitors; TbPYK enzyme, Kinase-Glo Plus ATP luminescence, 45 min; 0.12% of 410,000 active; also: potency is read from the fitted curve at half-maximal effect; % is scaled to controls: 0 for no effect and ±100 for the full control effect; nearly all actives have a fitted effect of over 50% in size
#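 TbPYK + substrate in 50 mM TEA pH 7.2, 100 mM KCl, 10 mM MgCl2, 0.05% BSA, 0.01% Tween-20; cpd pinned; ADP 130 uM final; 45 min RT; Kinase-Glo Plus 10 min; luminescence endpoint.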
# RE007 growth inh = less growth of the S. pombe RE007 Vpr strain; S. pombe RE007 Vpr strain, BacTiter-Glo ATP luminescence, 24 h; Potency, µM (titrated, usually from 92.2 µM), for inactives: at the top dose activity change, negative = less growth, hits mostly inhibitors; 0.21% of 360,000 active; active = well fitted falling curve with a large enough effect; inconclusive = small, poorly fitted or top-dose-only effect; inactive = no such curve, though single readings can be large or run the other way; also: potency is read from the fitted curve at half-maximal effect; % is scaled to controls: 0 for no effect and ±100 for the full control effect; nearly all actives have a fitted effect of over 50% in size
#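 Fission yeast strain RE007, carrying one chromosomally integrated HIV-1 vpr copy, was seeded at OD 0.01 in PMG+AL medium with 23 nL pinned compound. After 24 h at 30 °C and 99% humidity, viability was read by BacTiter-Glo luminescence.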
# Giardia FBPA inh = Giardia lamblia aldolase inhibition | purified Giardia FBPA | Potency, µM (titrated, usually from 59.6 µM), without a hit: top-dose activity, negative = inhibition, actives largely listed as inhibitors | 0.71% of 290,000 active | AID 2451; also: potency is read from the fitted curve at half-maximal effect; % is scaled to controls: 0 for no effect and ±100 for the full control effect; nearly all actives have a fitted effect of over 55% in size
# Target sequence (A8B2U2 whole entry, looked up): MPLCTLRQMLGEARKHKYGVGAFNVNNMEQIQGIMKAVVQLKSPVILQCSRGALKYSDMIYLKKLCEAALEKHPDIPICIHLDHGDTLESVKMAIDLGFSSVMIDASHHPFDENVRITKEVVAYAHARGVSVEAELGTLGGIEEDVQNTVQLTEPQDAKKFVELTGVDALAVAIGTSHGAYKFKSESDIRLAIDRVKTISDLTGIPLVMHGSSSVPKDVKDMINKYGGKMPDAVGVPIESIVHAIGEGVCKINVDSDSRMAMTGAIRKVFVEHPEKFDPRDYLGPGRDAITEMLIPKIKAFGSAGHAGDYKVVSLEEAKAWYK
#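 Giardia FBPA (40 nM reagent) was preincubated 10 min at RT with compound (up to 57.5 uM final), then substrate plus GAPDH/TPI/NAD/arsenate coupling system with diaphorase/resazurin was added; resorufin fluorescence (525/598 nm) was read after 20 min.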
# Active calls of the source: *; ? = inconclusive; · = not tested or not shown; + = active, no number; [ ] = remark or other dose. The full list was thinned out, with hits kept by preference. Unless noted, calls follow the shape of the dose curve; as a rule, active = well fitted curve in the direction sought with a large enough effect; inconclusive = small, poorly fitted or top-dose-only effect, or another doubt; inactive = no such curve, though single readings can be large; an effect the other way counts as inactive or inconclusive.
SMILES,Shiga inhibitor,LmPK inh,Cycloheximide cs,Tb PYK inh,RE007 growth inh,Giardia FBPA inh
Cc1ccccc1N(CC(=O)Nc1ccc(F)cc1)S(C)(=O)=O,-5,8%,-1,-4%,-28%,1%
O=c1c2c3c(sc2nc2sc(CN4CCOCC4)cn12)CCCC3,+,-2%,18*,-4%,2%,18%
COC(=O)C1C(=O)c2c([nH]c(C(=O)OC3CCCCC3)c2C)CC1C (centres undefined),42*,1%,31*,-21%,8%,6%
COc1ccc2c(c1)CC(NC(=O)Nc1c(C)cc(C)cc1C)CO2 (centres undefined),·,·,·,-7%,·,·
CCOc1ccc(C(=O)Nc2ccccc2OCc2cc(=O)n3ccccc3n2)cc1,·,·,·,6%,·,·
Cc1c(C#N)c(O)n(CCO)c(=O)c1N=Nc1ccc(S(N)(=O)=O)cc1,-4,-2%,2,-13%,-6%,?
O=C(c1ccc2c(c1)OCCO2)N1CCN(Cc2ccccc2)CC1,38,-5%,15*,-16%,30%,-3%
COCCn1cnc2c1c(=O)n(CC(=O)c1ccc3c(c1)OCCO3)c(=O)n2Cc1ccccc1,19,8%,9.7*,-8%,1%,-1%
COc1ccc2c(c1)C(=O)CC(c1ccc(OC)c(OC)c1)O2 (centres undefined),·,5%,-4,5%,3%,5%
CC(=O)c1ccc(NC(=O)CSc2cn(CC(=O)N(C(C)C)C(C)C)c3ccccc23)cc1,·,·,·,-5%,·,·
Cc1csc2nc(COc3ccc(NC(=O)c4ccccc4F)cc3)cc(=O)n12,·,·,·,3%,·,·
CCOC(=O)c1ccc2c(c1)N(Cc1ccc(F)cc1Cl)C(=O)c1ccccc1S2(=O)=O,·,·,·,1%,·,·
FC(F)(F)c1cccc(NC(=S)NNC(=S)Nc2cccc(C(F)(F)F)c2)c1,22,12%,10,·,·,5%
CC(=O)N1CCc2c(sc(NC(=O)c3ccc([N+](=O)[O-])o3)c2C#N)C1,82*,-20%,30,-15%,3%,-29%
O=C(Nc1ccc(N2CCN(c3ccc(F)cc3)CC2)c(C(=O)O)c1)c1ccccc1F,·,·,·,2%,·,·
O=C(CCNc1ccc(Cl)cc1)c1cccs1,42*,-4%,32*,0%,?,0%
COc1ccc(OCC2c3cc(OC)c(OC)cc3CCN2C(=O)COc2ccc(Cl)cc2Cl)cc1 (centres undefined),·,·,·,-8%,·,·
Cc1ccccc1Cn1ccc(NC(=O)c2nc3ncccn3n2)n1,18,-2%,9.3*,-1%,-19%,7%
COc1cccc(/C=N\NC(=O)c2ccc(Cn3cc(Br)c([N+](=O)[O-])n3)o2)c1O,56*,6%,44*,2%,-8%,8%
COc1cccc(N2CCN(C3=NS(=O)(=O)C(c4ccc(C)cc4)=C3C)CC2)c1,·,·,·,-3%[15.4 µM],·,·
N/C(=N\OC(=O)c1cccc(Cl)c1)c1cccnc1,99*,-12%,47*,-12%,-25%,-4%
CCCc1c(C(=O)NNc2ccccc2OC)cnn1-c1ccccc1,41*,-3%,23*,-1%,7%,-20%
COc1ccc(CNC(=O)c2nc(S(=O)(=O)Cc3ccccc3)ncc2Cl)cc1,15,-10%,29*,19%,-7%,·
O=C(c1cc2cc(Br)ccc2s1)N1CCOCC1,32,1%,21*,-3%,17%,0%
O=C(Cn1ccn(-c2ccc(F)c(F)c2)c(=O)c1=O)Nc1ccccc1F,·,·,·,-1%,·,·
SMILES,Shiga inhibitor,LmPK inh,Cycloheximide cs,Tb PYK inh,RE007 growth inh,Giardia FBPA inh
COc1ccccc1N1CCN(C(=O)c2cc(CC(C)C)on2)CC1,·,·,·,0%,·,·
COc1cccc(Oc2nccc(N(C)C)c2C#N)c1,39*,1%,15*,0%,3%,5%
CCOC(=O)c1sc(SC)nc1N,20,-5%,16*,5%,9%,3%
O=C(Nc1cccnc1Cl)c1cc(-c2cccc(O)c2)on1,70*,-3%,16*,0%,1%,0%
Cc1nc(NCc2ccccn2)c2ccccc2n1,-1,3%,8,-16%,-5%,-15%
COc1ccccc1C(c1c(N)n(C)c(=O)n(C)c1=O)C(C)[N+](=O)[O-] (centres undefined),94*,-3%,44*,-5%,?,2%
Cc1cc(C(=O)CSc2nnc(-c3cccs3)o2)c(C)n1-c1ccccc1,77*,2%,12*,0%,5%,?
